From PubChem BioAssay (NCI)
Compounds without any hit were thinned out: in the full panel of roughly 83,000, 20% have a hit.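 How to read the values: 0–100, growth inhibition (40 = 60% inhibited); 0, no net growth; -100 to 0, cell death (-40 = 40% of starting cells died; -100 = all dead).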 Unmarked numbers belong to inactive results. Activity calls are given as the source filed them. Rule for the calls: active = growth percent below 10; inactive = the rest.

How the values were obtained:
Assay in all cases: NCI-60 one-dose screen, 48 h (100 = growth as untreated, 0 = no growth, -100 = all killed)
NCI-H23 lung = conditions: 10 µM unless noted
NCI-H226 lung = conditions: 10 µM unless noted
NCI-H322M lung = conditions: 10 µM unless noted
HOP-62 NSCLC = conditions: 10 µM unless noted
NCI-H460 lung = conditions: 10 µM unless noted
HOP-92 NSCLC = conditions: 10 µM unless noted
NCI-H522 lung = conditions: 10 µM unless noted
A549/ATCC NSCLC = conditions: 10 µM unless noted
786-0 renal = conditions: 10 µM unless noted
COLO 205 colon = conditions: 10 µM unless noted
DU-145 prostate = conditions: 10 µM unless noted
K-562 leukemia = conditions: 10 µM unless noted
MALME-3M melanoma = conditions: 10 µM unless noted
MDA-MB-231 breast = conditions: 10 µM unless noted
RXF 393 renal = conditions: 10 µM unless noted
SF-268 CNS = conditions: 10 µM unless noted
SF-295 CNS = conditions: 10 µM unless noted
SF-539 CNS = conditions: 10 µM unless noted
UACC-257 melanoma = conditions: 10 µM
M14 melanoma = conditions: 10 µM unless noted

Row | Structure (SMILES) | growth (NCI-H23 lung) | growth (NCI-H226 lung) | growth (NCI-H322M lung) | growth (HOP-62 NSCLC) | growth (NCI-H460 lung) | growth (HOP-92 NSCLC) | growth (NCI-H522 lung) | growth (A549/ATCC NSCLC) | growth (786-0 renal) | growth (COLO 205 colon) | growth (DU-145 prostate) | growth (K-562 leukemia) | growth (MALME-3M melanoma) | growth (MDA-MB-231 breast) | growth (RXF 393 renal) | growth (SF-268 CNS) | growth (SF-295 CNS) | growth (SF-539 CNS) | growth (UACC-257 melanoma) | growth (M14 melanoma)
1 | CCn1cc(C(=O)O)c(=O)c2cc(F)c(N3CCN(S(=O)(=O)c4c(C)cc(C)cc4C)CC3)cc21 | 77.7% | 87.4% | 83.5% | 71.5% | 82.8% | 76.9% | 86.5% | 78% | 102% | 93.2% | 99.5% | 79.9% | 90.3% | 83.7% | 88.9% | 83.7% | 48.4% | 79.9% | 106% | 75.6%
2 | COc1cc(C2CC(c3c(C)[n+]([O-])c4ccccc4[n+]3[O-])=NN2)cc(OC)c1OC (stereo not given) | 99.6% | 100% | 119% | 106% | 112% | 87.8% | 104% | 113% | 102% | 102% | 112% | 106% | 112% | 104% | -20.2% (active) | 112% | 103% | 124% | – | –
3 | COc1cc(/C=C2\CCCC3=C2NC(C)=NC3c2cc(OC)c(OC)c(OC)c2)cc(OC)c1OC (stereo not given) | 33.9% | 37.7% | 41.1% | 22% | -28% (active) | 70.7% | 51.8% | 16.2% | 18% | 19.2% | 4.92% (active) | 11.1% | 30.2% | 13% | 22.7% | 21.2% | -25% (active) | 13.5% | 43.8% | -42% (active)
4 | CCC1CCc2nc3sc(C(=O)Nc4ccccc4F)c(N)c3cc2C1 (stereo not given) | 78.2% | 89.8% | 92.8% | 76.4% | 75.4% | 58.3% | 71.9% | 79.5% | 91.4% | 64.2% | 55.8% | 37.8% | 48.7% | 69.9% | 79.6% | 61.5% | 46.6% | 75% | 57.5% | –
5 | CN(C)c1nc(N)c(N=O)c(N)n1 | 107% | 112% | 111% | 107% | 110% | 102% | 106% | 109% | 106% | 127% | 113% | 103% | 118% | 108% | 118% | 110% | 127% | 110% | – | –
6 | O=c1c2cccc3c(Nc4ccc(F)cc4)ccc(c32)c2nc3ccccc3n12 | 83.8% | 92.7% | 67.8% | 87.5% | 77.9% | 53.2% | 82% | 96.1% | 97.5% | 84.5% | 95.5% | 89.5% | 94.1% | 70.9% | 98% | 95.3% | 109% | 83.8% | 86.2% | 96.7%
7 | CCCC(C(=O)OCC)C(C)OC(=O)OCC (stereo not given) | 100% | 101% | 100% | 93.3% | 113% | 90.2% | 86.1% | 104% | 99.5% | 103% | 106% | 81.6% | 85.9% | 105% | 96.3% | 96.9% | 84.7% | 107% | 97.5% | 97.6%
8 | CNC(=O)Cc1nc(-c2cccc(NS(=O)(=O)c3c(F)cccc3F)c2F)c(-c2ccnc(Nc3ccccc3)n2)s1 | 56% | 74.3% | 60.8% | 43.3% | 94% | 17.3% | 54.8% | 55.3% | 64% | 7.06% (active) | 79.5% | 20.5% | 0.396% (active) | -14.3% (active) | -6.63% (active) | 54.9% | 101% | 68.9% | 7.77% (active) | 2.35% (active)
9 | COc1cc2c3c(c(=O)oc2cc1OS(=O)(=O)c1ccc(C(F)(F)F)cc1)CCCCC3 | 76.8% | 77.8% | 84.9% | 64% | 89.9% | 56.8% | 71.6% | 75.4% | 72.2% | 93.1% | 82.4% | 97.3% | 72.1% | 68.6% | 30.1% | 93.4% | 81.9% | 64.9% | 95.6% | 83.7%
10 | C=C1C(=O)O[C@H]2[C@H]1CC/C(COC(=O)NCCc1ccc(OC)cc1)=C\CC[C@@]1(C)O[C@@H]21 | 66.6% | 0.324% (active) | 88.4% | 62.6% | 68.7% | 21.9% | -64.6% (active) | 64.1% | -31.9% (active) | -52.6% (active) | -12.2% (active) | 2.33% (active) | -8.71% (active) | 1.63% (active) | -30.6% (active) | 45.9% | 80.3% | 26.6% | – | –
11 | Cc1ccc2c(c1)C(=O)C(c1c(-c3[nH]c(=O)c4ccc(C)cc4c3O)c(O)c3ccccc3c1O)=NC2=O | 15.5% | -1.84% (active) | 38.8% | 8.69% (active) | -39.8% (active) | 38.7% | 7.58% (active) | 21.8% | 12.7% | 69.9% | -58.7% (active) | 10.7% | -39.1% (active) | -6.31% (active) | -10.8% (active) | 9.4% (active) | 49.9% | 61.1% | 63.1% | 35.7%
12 | C=CCOc1ccc(/C(O)=C2\C(=O)C(=O)N(c3nccs3)C2c2ccccc2F)cc1 (stereo not given) | 119% | 102% | 80% | 92.3% | 94.4% | 106% | 100% | 95.4% | 95.5% | 104% | 114% | 109% | 92.1% | 112% | -20.5% (active) | 116% | 85.1% | 125% | – | –
13 | Nc1c(C(=O)Nc2ccccc2)sc2nc3c(cc12)CCCCC3 | 36.6% | 27.3% | 21.3% | 7.61% (active) | 6.63% (active) | -4.43% (active) | 30.2% | 18.4% | 15.7% | 9.29% (active) | 4.69% (active) | 14.8% | -5.3% (active) | 22.2% | -5.96% (active) | 30.5% | -4.71% (active) | 7.96% (active) | 41.5% | 6.74% (active)
14 | Cn1cc(C=O)c2ccccc21 | 96.4% | 95.2% | 97.8% | 95.9% | 104% | 87.6% | 98.3% | 104% | 99.2% | 104% | 111% | 95.4% | 87.9% | 104% | 105% | 101% | 107% | 97.6% | 105% | 103%
15 | Cc1ccc(Oc2nc3ccccc3cc2-c2nnc(Cn3c(COc4ccccc4)nc4ccccc43)o2)cc1 | 66.5% | 64.9% | 92.3% | 49.8% | 94.1% | 14.2% | 70.2% | 81.3% | 62.7% | 84.6% | 63.5% | -3.18% (active) | 72.5% | 47.7% | 60.3% | 20.6% | 92% | 63.3% | 94.6% | –
16 | CCCCCCCCCCCCNC(=S)N/N=C/c1ccc(Cl)c(Cl)c1 | 109% | 106% | 112% | 105% | 112% | 122% | 65.7% | 103% | 106% | 106% | 116% | 97.2% | 113% | 104% | 108% | 118% | 98.3% | 94.2% | 107% | 105%
